# Test results from ChEMBL document CHEMBL1157539, “Thousands of chemical starting points for antimalarial lead identification” (Nature, 2010).
# Test system: Plasmodium falciparum
# Assay: GSK_TCMDC: Inhibition of Plasmodium falciparum Dd2 in whole red blood cells, using parasite LDH activity as an index of growth. Test compounds present at 2uM
# Format: functional
row,SMILES,Inhibition [%]
1,COc1cc(C(=O)N2C(c3nccs3)C(C(=O)N(OC)C(C)c3ccccc3)CC2(CC(C)C)C(=O)OC(C)(C)C)ccc1C(C)(C)C (stereo not given),92
2,CC(C)(C)c1ccc(CNCCOc2ccc(Nc3nnc(-c4ccc(-c5ncc[nH]5)cc4)o3)c3ccccc23)cc1.O=C(O)C(F)(F)F,88
3,COc1ccc(NCCCNc2ccnc3ccccc23)cc1,17
4,CCc1cn(C)c2c(N3CCCC3=O)cc(C(=O)N[C@@H](Cc3ccccc3)[C@H](O)CNC(C)(C)c3cccc(C(F)(F)F)c3)cc12,97
5,CN1CCC(c2c[nH]c3ccc(NC(=O)Nc4ccc(-c5ccncc5)cc4Cl)cc23)CC1,7
6,Cc1ccc(NC(=O)c2ccc3ncccc3c2)cc1OC1CCN(Cc2ccc(F)cc2)CC1.O=C(O)C(F)(F)F,22
7,c1ccc2[nH]c(Nc3ccc(Nc4nc5ccccc5[nH]4)cc3)nc2c1,27
8,CCCCCCN1CCCN(Cc2ccc(C(=O)Nc3cccc(CC)c3)cc2)CC1.O=C(O)C(F)(F)F,54
9,CCc1c(CCNCC/C=C/CCNCCc2ccc(OC)c(OC)c2CC)ccc(OC)c1OC.Cl,7
10,COCn1ncc2cc(-c3cccc(NC(=O)c4csc(NC(C)=O)n4)c3)ccc21,68
11,COc1cc2nc(N(C)Cc3cccc(I)c3)nc(N)c2cc1OC,88
12,Cc1ccc(S(=O)(=O)NC2CCN(CCNC(=O)Nc3cc(C)nc4ccccc34)C2)cc1 (stereo not given),42
13,CCC[C@@H]([C@@H](CC1CCCCC1)C(=O)N[C@@H](CCOC(=O)NCC)C(=O)Nc1nccs1)N(O)C=O,79
14,O=C(Nc1cccc(CN2CCCN(Cc3ccccc3)CC2)c1)c1cc2ccccc2s1.O=C(O)C(F)(F)F,28
15,O=C(NCCN1CCC(c2ccncc2)CC1)c1ccc(Nc2nccc(Nc3ccc(Oc4ccccc4)cc3)n2)cc1,90
16,c1ccc(COc2ccc(COc3ccc(Cn4ccnc4)cc3)cc2)cc1,45
17,FC(F)(F)c1ccc(N2CCCN(Cc3cccc(-c4ccccc4CNCc4ccc5c(c4)OCO5)c3)CC2)nc1.O=C(O)C(F)(F)F,11
18,Br.Cc1cccc(OCCCCON2C(=N)N=C(N)NC2(C)C)c1C,95

row,SMILES,Inhibition [%]
1,CC(C)NCc1ccc(-c2ccc(CN3CCCC(c4ccccc4)C3)cc2)c(C(=O)NC2Cc3ccccc3C2)c1.O=C(O)C(F)(F)F (stereo not given),64
2,CCN(CC)CCN(Cc1ccc(-c2ccc(C(F)(F)F)cc2)cc1)C(=O)Cn1c(CCc2ccc(F)c(F)c2F)nc(=O)c2ccccc21.O=C(O)C(O)C(O)C(=O)O,66
3,Cl.Nc1nc(N)c2c(ccc3c2ccn3C2CCCCC2)n1,46
4,COC(=O)Nc1ccc(-c2ccc(C(=O)NC3CCN(C[C@H](O)c4ccnc5ccc(OC)cc45)CC3)cc2)c(C)c1,97
5,CN1CCN=C1c1ccc(NC(=O)Nc2ccc(C3=NCCN3C)cc2)cc1.Cl,69
6,Cn1cnc2c(SCc3ccc(OCc4ccccc4)cc3)ncnc21,87
7,Cc1cc(N[C@@H](CC(C)C)C(=O)NCc2cccc(F)c2)nc(Nc2ccccc2)n1.O=C(O)C(F)(F)F,76
8,O=C(Nc1cccc(N2CCC(NCCCn3ccnc3)CC2)c1)c1cccc(C(F)(F)F)c1,2
9,Cc1cccc2nc(-c3ccc(-c4cccc(NC(=O)COc5ccccc5C(N)=O)c4)s3)[nH]c12,19
10,CN(C)CCOc1ccc(-c2cc(-c3ccc(Cl)c(O)c3)c(-c3ccncc3)[nH]2)cc1.Cl,92
11,Cc1cc2c(NC(=O)NC3CCN(CCc4ccccc4Cl)CC3)cccc2cn1.Cl,46
12,O=C(O)C(F)(F)F.Oc1ccc(CCCNc2nc(NCc3cccc4ccccc34)nc(N3CCCNCC3)n2)cc1,62
13,COc1ccc(S(=O)(=O)NCC2CCCN(CCCCCNC(=O)/C=C/c3ccc(Cl)c(Cl)c3)C2)cc1 (stereo not given),1
14,Cc1ccc(C(C#N)c2ccc3c(C(F)(F)F)cc(C(F)(F)F)nc3n2)cc1 (stereo not given),36
15,CC(C)(C)c1ccc2[nH]c(-c3ccc(C(=O)NC4CCN(Cc5ccccc5)CC4)s3)nc2c1,42
16,Cc1[nH]c2ccccc2c1C(=O)C(C)Sc1nnc(-c2ccccc2Br)[nH]1 (stereo not given),100
17,COc1cc(Cc2cnc(N)nc2N)cc(OCc2cccc(C(=O)O)c2)c1OC.Cl,0
